Screens from PubChem BioAssay.
This is a sample that favours compounds with a hit; in the whole collection about 9% have one here.
BAZ2B block = qHTS Assay for Inhibitors of BAZ2B; AID 504333, 2011; actives 4.4% (n = 360,000); Potency, µM (highest dose often 114 µM), without a hit: at the top dose activity change, negative = inhibition, most hits filed as inhibitors; AlphaScreen BAZ2B-H3K14Ac peptide displacement; also: % is scaled to controls: 0 for no effect and ±100 for the full control effect; nearly all actives have a fitted effect of over 60% in size
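AlphaScreen luminescence quantifies BAZ2B engagement of H3K14Ac peptide; the protein and biotinylated peptide are both at 50 nM final, buffer PBS pH 7.4 with 0.01% Tween-20, all steps at room temperature.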
PLK1 PBD block = qHTS for Inhibitors of PLK1-PDB (polo-like kinase 1 - polo-box domain): Primary Screen | Potency, µM, for inactives: max response, negative = inhibition, usual class: inhibitors | actives 2.8% (n = 360,000) | Serine/threonine-protein kinase PLK1 (Homo sapiens), P53350 | Plk1 PBD binding of FITC phosphopeptide, fluorescence polarization; also: series mostly up to about 57 µM; % is scaled to controls: 0 for no effect and ±100 for the full control effect; nearly all actives have a fitted effect of over 65% in size
HP1b chromo inh = HTS for Inhibitors of HP1-beta Chromodomain Interactions with Methylated Histone Tails; Chromobox protein homolog 1 (Homo sapiens), P83916; AlphaScreen HP1-beta / biotin-H3K9me3 peptide binding; Potency, µM (series often up to 114 µM), for inactives: at the top dose activity change, negative = inhibition, hits mostly inhibitors; actives 0.56% (n = 390,000); AID 540317, 2011; also: nearly all actives have a fitted effect of over 70% in size
Target sequence (P83916 whole entry, looked up): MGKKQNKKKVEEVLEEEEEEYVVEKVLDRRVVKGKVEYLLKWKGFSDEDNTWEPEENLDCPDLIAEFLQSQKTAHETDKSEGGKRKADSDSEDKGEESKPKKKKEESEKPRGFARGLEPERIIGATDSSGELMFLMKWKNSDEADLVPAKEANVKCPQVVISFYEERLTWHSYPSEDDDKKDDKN
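HP1-beta protein (50 nM final) preincubated 30 min at room temperature with biotinylated H3(1-18)K9me3 peptide (50 nM) in PBS pH 7.4, 0.01% Tween-20, then compound added for 30 min. AlphaScreen streptavidin donor/nickel chelate acceptor beads (10 ug/mL final), 30 min dark, luminescence read.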
G9a block = qHTS Assay for Inhibitors of Histone Lysine Methyltransferase G9a; Histone-lysine N-methyltransferase EHMT2 (Homo sapiens), Q96KQ7; G9a H3K9 monomethylation, AlphaScreen, 2 h; Potency, µM (titrated, usually from 102 µM), without a hit: top-dose activity, negative = inhibition, actives largely listed as inhibitors; actives 8.8% (n = 350,000); also: % is scaled to controls: 0 for no effect and ±100 for the full control effect; nearly all actives have a fitted effect of over 75% in size
Target sequence (Q96KQ7 913-1193 limits assumed): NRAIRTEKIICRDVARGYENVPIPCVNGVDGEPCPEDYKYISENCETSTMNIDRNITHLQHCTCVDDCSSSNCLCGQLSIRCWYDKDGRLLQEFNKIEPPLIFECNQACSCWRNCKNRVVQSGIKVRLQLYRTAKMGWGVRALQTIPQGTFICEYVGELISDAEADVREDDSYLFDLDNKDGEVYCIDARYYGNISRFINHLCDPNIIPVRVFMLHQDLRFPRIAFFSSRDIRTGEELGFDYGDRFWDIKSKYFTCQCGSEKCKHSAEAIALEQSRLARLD
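Signal arises when biotinylated H3K9 peptide, once monomethylated, bridges streptavidin donor and antibody-captured acceptor beads. Enzyme at 20 nM was preincubated 15 min with test compounds; peptide 500 nM and SAM 20 uM then reacted for 2 h.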
JMJD2A Tudor = qHTS Assay for Inhibitors of JMJD2A-Tudor Domain; actives 4.4% (n = 390,000); Lysine-specific demethylase 4A (Homo sapiens), O75164; AlphaScreen JMJD2A-Tudor / H3K4me3 peptide binding; Potency, µM (series often up to 114 µM), without a hit: top-dose activity change, negative = inhibition, usual class: inhibitors; also: % is scaled to controls: 0 for no effect and ±100 for the full control effect; nearly all actives have a fitted effect of over 50% in size
ALOX12 inh = Primary qHTS assay for inhibitors of human arachidonate 12S-lipoxygenase (ALOX12): Round 2; Polyunsaturated fatty acid lipoxygenase ALOX12 (Homo sapiens), P18054; purified 12hLO, xylenol orange hydroperoxide absorbance; Potency, µM (doses to about 108 µM), without a hit: at the highest dose activity change, negative = inhibition, hits mostly inhibitors; actives 1.1% (n = 580,000); AID 1671190, 2021; also: % is scaled to controls: 0 for no effect and ±100 for the full control effect
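Purified human 12hLO at 150 nM in 25 mM Hepes, 0.01% Triton X-100, pH 7.0, preincubated 15 min at room temperature with compound. Reaction started with 40 uM arachidonic acid, 30 min at room temperature. Hydroperoxide measured by Fe-xylenol orange, 573/405 nm absorbance ratio.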
An asterisk follows results filed as active; ? = inconclusive; · = no result shown; [ ] = remark or other dose. Calls follow the shape of the dose curve; as a rule, active = well fitted curve in the direction sought with a large enough effect; inconclusive = small, poorly fitted or top-dose-only effect, or another doubt; inactive = no such curve, though single readings can be large; an effect the other way counts as inactive or inconclusive. Potency is read from the fitted curve at half-maximal effect.

SMILES	BAZ2B block	PLK1 PBD block	HP1b chromo inh	G9a block	JMJD2A Tudor	ALOX12 inh
CC(=O)Nc1ccc(-n2c(CCC(=O)O)ccc2-c2ccc(Br)cc2)cc1	?	·	-17%	?	-25%	?
CCc1ccc(NC(=O)c2cc(=O)c3ccccc3o2)cc1	·	·	·	·	·	26%
CN(C)/C=N/c1nc2nccc(-c3ccc(Cl)cc3)n2n1	-10%	2%	44%	48%	-4%	0%
CC(=O)Oc1cccc(N2C(=O)C3C(C2=O)C2C=CC3C23CC3)c1 (stereo not drawn)	1%	-4%	26%	45µM*	-11%	-18%
S=c1[nH]ncn1-c1ccccn1	?	-13%	?	?	20µM*	?
C/C=C/c1ccc(OCC(O)CNCCc2ccc(OC)cc2)c(OC)c1 (stereo not drawn)	56µM*	-5%	?	7.9µM*	20µM*	?
NC(=O)C(CC(=O)O)NC(=O)[C@@H]1CCCNc2c(I)cc([N+](=O)[O-])cc2C(=O)N[C@@H](CO)C(=O)N[C@@H](Cc2ccc(O)cc2)C(=O)N1 (stereo partly drawn)	-26%	-3%	14%	50µM*	?	·
O=C(C1=Cc2cc(Cl)ccc2OC1)N1CCN(S(=O)(=O)c2cc(F)ccc2F)CC1	·	·	·	·	·	40µM*
COc1ccc(-c2cnc3nc(/N=C/N(C)C)nn3c2/N=C/N(C)C)cc1	-2%	24µM*	-14%	29%	-20%[11.4 µM]	0%
CCn1c(CC2CCNCC2)nn(Cc2csc(-c3ccccc3)n2)c1=O	·	·	·	·	·	-2%
Cc1ccc([C@@H]2CC=C(C(=O)O)[C@H](c3ccc(Br)cc3)N2S(=O)(=O)c2ccccc2C)cc1	·	27µM*	8%	·	-25%	?
CNS(=O)(=O)c1cccc(C(=O)NCC2(N3CCCCC3)CCCCC2)c1	-32%	-9%	10%	-12%	-17%	-5%
COc1ccc(-c2noc(CC3CCN(C(=O)c4cc(Cl)ccc4OC)CC3)n2)cc1	·	·	·	·	·	-4%
Cc1nc(N)c(S(=O)(=O)c2ccccc2)c(Nc2ccc(Br)cc2)n1	-18%	·	33%	-11%[59 µM]	-7%	0%
O=C(NC1CCCCC1)C(c1ccc(F)cc1)N(Cc1ccco1)C(=O)c1ccccn1 (stereo not drawn)	-20%	-8%	17%	22%[12.7 µM]	-19%	-17%
CCCCC(=O)NNC(=S)NC(=O)c1cccc([N+](=O)[O-])c1	?	?	?	·	22µM*	?
O=C(COC(=O)CCc1ccccc1)NCc1ccccc1	-1%	-2%	53%	-6%[12.7 µM]	-2%	-11%
CCOC(=O)c1cc(CC)sc1NC(=O)C1CC1	38%	-5%	92%	-4%[12.7 µM]	49%	?
C=CCNCC(O)COc1ccc(C(C)=O)cc1OC (stereo not drawn)	50µM*	5%	71µM*	·	2µM*	-69%
COc1ccccc1N(CC(=O)N1CCC(C(N)=O)CC1)S(=O)(=O)c1ccccc1	9%	-9%	-14%	23%	-22%	3%
CC(C(=O)O)N1C(=O)CSC1=S (stereo not drawn)	?	-16%	9%	16%[2.33 µM]	-7%[57.1 µM]	?
COc1ccc(NC(=O)c2cc(-c3ccc(C)o3)nc3ccccc23)cc1OC	-31%	?	-14%	?	56µM*	?
COc1ccc2ccccc2c1/C=N\n1c(C)cc(C)c(C(N)=O)c1=O	?	-12%	8%	-3%[0.501 µM]	-25%	-17%
